# Measured values taken from PubChem BioAssay (Tox21).
# A number with no mark means an inactive call. Records with an inconclusive call do not appear. A call without a number means that no potency is given here. The source made the active and inactive calls. Unless noted, calls come from the whole dose curve; as a rule, active = well fitted curve in the direction sought with a large enough effect in the repeat runs; inconclusive = weak or mixed curves; inactive = no such curve, though single readings can be large; an effect the other way counts as inactive or inconclusive.
# How the values were obtained:
# [1] = qHTS assay to identify small molecule antagonists of the TGF-beta/Smad signaling pathway - cell viability counter screen (AID 1346824); note: nearly all actives have a fitted effect of over 50% in size
# Outline: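 SBE-bla HEK 293T cells, incubated overnight, then compound plus 0.25 ng/mL TGF-beta1 (stock added) for 5 hr at 37 C. Viability was read in the same wells by CellTiter-Glo luminescence after 30 min at room temperature.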
# [2] = qHTS assay to identify small molecule agonists of the TGF-beta/Smad signaling pathway - cell viability counter screen (AID 1346829); note: top concentration of the series differs between compounds; nearly all actives have a fitted effect of over 45% in size
# Outline: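 Here the cytotoxicity of library compounds is measured in SBE-bla HEK 293T cells treated for 5 hr, using CellTiter-Glo added to wells already read for the beta-lactamase reporter.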
# [3] = qHTS assay to identify small molecule agonists of the TGF-beta/Smad signaling pathway (AID 1346859; active = well fitted activation curve with a large enough effect in the signal ratio in the repeat runs, not every such curve was filed as active; the % refers to the signal ratio; note: series mostly up to about 77 µM)
# Outline: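 Fluorescence (ex 405 nm; em 460 and 530 nm) was read 2 h after LiveBLAzer FRET substrate at RT. The preceding compound treatment of overnight-plated SBE-bla HEK293T cells lasted 5 h at 37 C.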
# [4] = Caspase-3/7 induction in HepG2 cells by small molecules, qHTS assay (AID 1346978); note: nearly all actives have a fitted effect of over 15% in size; note: potency is the fitted concentration of half-maximal effect
# Outline: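 Wild-type HepG2 cells, 2,000/well, settled 5 hr at 37 C and 5% CO2, then compound-treated for 17 hr; caspase-3/7 activity read by luminescent Caspase-Glo 3/7 after 30 min at room temperature.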
# [5] = Caspase-3/7 induction in CHO-K1 cells by small molecules, qHTS cell viability counter screen (AID 1346979); note: nearly all actives have a fitted effect of over 35% in size; note: potency is the fitted concentration of half-maximal effect
# Outline: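 Cytotoxicity counter screen: CellTiter-Fluor added to compound-treated wild-type CHO-K1 cells at 16 h (37C, 5% CO2), fluorescence measured 1 h later; same wells as caspase-3/7 measurement.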
# [6] = Caspase-3/7 induction in CHO-K1 cells by small molecules, qHTS assay (AID 1346980); note: nearly all actives have a fitted effect of over 15% in size
# Outline: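 Wild-type CHO-K1 cells exposed to compounds for 17hr at 37 C, 5% CO2. Caspase-3/7 activity then measured by Caspase-Glo 3/7 luminescence after 30min at room temperature.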
# [7] = Caspase-3/7 induction in HepG2 cells by small molecules, qHTS cell viability counter screen (AID 1346981); note: nearly all actives have a fitted effect of over 30% in size; note: potency is the fitted concentration of half-maximal effect; for activity change, negative = cytotoxicity: series mostly up to about 92 µM
# Outline: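 Multiplexed with the caspase-3/7 assay: HepG2 cells, 16 hr compound treatment, CellTiter-Fluor viability detection by fluorescence.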
# [8] = target: Cytochrome P450 2C19 (Homo sapiens) (UniProt P33261); test: Cytochrome P450 Family 2 Subfamily C Member 19 (CYP2C19) small molecule antagonists: luciferase reporter qHTS assay (AID 1671197); note: nearly all actives have a fitted effect of over 65% in size; note: potency is the fitted concentration of half-maximal effect; for activity change, negative = inhibition: series mostly up to about 120 µM
# Cytochrome P450 2C19 (Homo sapiens), sequence (P33261 whole entry, looked up): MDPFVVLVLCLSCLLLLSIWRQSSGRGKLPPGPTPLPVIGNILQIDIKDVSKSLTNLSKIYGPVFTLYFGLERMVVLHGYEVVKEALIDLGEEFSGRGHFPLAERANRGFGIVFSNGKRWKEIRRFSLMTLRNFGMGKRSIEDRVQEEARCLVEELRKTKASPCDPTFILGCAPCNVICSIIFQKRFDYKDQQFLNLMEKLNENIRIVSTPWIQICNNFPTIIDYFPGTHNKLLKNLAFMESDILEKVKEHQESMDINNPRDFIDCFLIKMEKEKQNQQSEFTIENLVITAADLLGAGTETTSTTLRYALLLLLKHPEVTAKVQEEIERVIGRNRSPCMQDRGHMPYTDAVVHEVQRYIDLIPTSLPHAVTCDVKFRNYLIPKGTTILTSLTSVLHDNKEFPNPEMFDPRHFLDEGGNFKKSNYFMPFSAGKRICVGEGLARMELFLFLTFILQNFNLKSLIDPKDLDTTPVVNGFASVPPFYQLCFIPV
# Outline: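 Light output is proportional to CYP2C19 activity: proluciferin substrate is converted to luciferin, then detected by a luciferin detection reagent that also stops the 1 h, 37C NADPH-driven reaction. Ketoconazole serves as positive control.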
# [9] = target: Cytochrome P450 2C9 (Homo sapiens) (UniProt P11712); test: Cytochrome P450 Family 2 Subfamily C Member 9 (CYP2C9) small molecule antagonists: luciferase reporter qHTS assay (AID 1671198); note: nearly all actives have a fitted effect of over 50% in size; note: potency is the fitted concentration of half-maximal effect; for activity change, negative = inhibition: series mostly up to about 120 µM
# Cytochrome P450 2C9 (Homo sapiens), sequence (P11712 whole entry, looked up): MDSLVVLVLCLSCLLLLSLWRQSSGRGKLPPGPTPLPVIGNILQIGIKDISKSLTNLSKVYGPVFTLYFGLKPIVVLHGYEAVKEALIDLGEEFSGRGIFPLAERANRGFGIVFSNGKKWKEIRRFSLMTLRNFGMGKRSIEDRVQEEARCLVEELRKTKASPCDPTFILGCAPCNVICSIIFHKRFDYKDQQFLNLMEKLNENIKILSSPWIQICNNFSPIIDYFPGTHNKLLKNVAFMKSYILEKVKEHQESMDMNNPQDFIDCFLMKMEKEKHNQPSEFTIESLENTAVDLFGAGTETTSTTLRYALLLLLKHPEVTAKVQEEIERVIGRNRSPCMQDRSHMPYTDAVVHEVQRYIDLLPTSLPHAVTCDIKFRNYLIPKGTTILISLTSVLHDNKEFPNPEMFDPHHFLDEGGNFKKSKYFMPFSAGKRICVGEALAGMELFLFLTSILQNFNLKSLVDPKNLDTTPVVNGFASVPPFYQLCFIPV
# Outline: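 P450-Glo proluciferin substrate with CYP2C9 enzyme; 10 min RT preincubation, then NADPH regeneration 1 h at 37C; luciferin detection reagent 20 min RT, luminescence in relative luminescence units.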
# [10] = target: Voltage-gated inwardly rectifying potassium channel KCNH2 (Homo sapiens) (UniProt Q12809); test: Human Ether-a-go-go-Related Gene (hERG) channel small molecule antagonists: fluorescence cell-based qHTS assay (AID 1671200); note: series mostly up to about 77 µM; nearly all actives have a fitted effect of over 50% in size
# Voltage-gated inwardly rectifying potassium channel KCNH2 (Homo sapiens), sequence (Q12809 whole entry, looked up): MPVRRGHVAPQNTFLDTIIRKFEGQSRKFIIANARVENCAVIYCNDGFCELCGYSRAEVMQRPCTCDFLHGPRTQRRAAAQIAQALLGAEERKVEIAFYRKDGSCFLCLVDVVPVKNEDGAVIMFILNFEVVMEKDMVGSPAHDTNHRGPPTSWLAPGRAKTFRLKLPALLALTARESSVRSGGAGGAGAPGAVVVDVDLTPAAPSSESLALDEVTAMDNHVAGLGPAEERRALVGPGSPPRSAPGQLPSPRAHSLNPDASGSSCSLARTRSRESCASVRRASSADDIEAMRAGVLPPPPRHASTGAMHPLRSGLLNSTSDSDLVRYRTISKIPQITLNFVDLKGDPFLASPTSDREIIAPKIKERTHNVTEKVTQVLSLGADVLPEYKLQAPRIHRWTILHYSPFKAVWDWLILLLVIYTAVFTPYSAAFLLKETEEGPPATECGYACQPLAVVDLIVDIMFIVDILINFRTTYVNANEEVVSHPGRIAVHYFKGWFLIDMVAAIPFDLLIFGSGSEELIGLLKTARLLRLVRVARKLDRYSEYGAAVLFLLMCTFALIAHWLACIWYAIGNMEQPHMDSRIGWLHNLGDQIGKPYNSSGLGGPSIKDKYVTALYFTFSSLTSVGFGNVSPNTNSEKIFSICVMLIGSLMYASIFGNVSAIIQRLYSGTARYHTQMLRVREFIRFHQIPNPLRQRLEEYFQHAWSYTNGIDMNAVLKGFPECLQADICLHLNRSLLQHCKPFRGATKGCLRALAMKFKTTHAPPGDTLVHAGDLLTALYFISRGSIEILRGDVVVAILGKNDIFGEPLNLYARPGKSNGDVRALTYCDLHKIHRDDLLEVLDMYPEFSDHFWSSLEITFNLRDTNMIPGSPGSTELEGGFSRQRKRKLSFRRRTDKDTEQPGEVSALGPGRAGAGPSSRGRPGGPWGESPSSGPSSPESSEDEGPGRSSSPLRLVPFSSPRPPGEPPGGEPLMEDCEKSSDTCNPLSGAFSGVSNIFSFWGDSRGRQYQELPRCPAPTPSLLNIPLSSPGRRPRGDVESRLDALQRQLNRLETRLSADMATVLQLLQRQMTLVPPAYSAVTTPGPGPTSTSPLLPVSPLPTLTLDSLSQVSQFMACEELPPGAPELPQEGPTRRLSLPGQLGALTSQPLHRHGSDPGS
# Outline: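 Thallium flux as potassium surrogate: FluxOR II dye loaded 1 h at room temperature into hERG-expressing U2OS cells, then stimulus buffer added after 10 min. Kinetic 480 nm excitation/540 nm emission read, 2 min.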
# [11] = target: Nuclear receptor subfamily 1 group I member 2 (Homo sapiens) (UniProt O75469); test: Human pregnane X receptor (PXR) small molecule agonists, qHTS assay (AID 1346982); note: nearly all actives have a fitted effect of over 35% in size; note: potency is the fitted concentration of half-maximal effect
# Nuclear receptor subfamily 1 group I member 2 (Homo sapiens), sequence (O75469 whole entry, looked up): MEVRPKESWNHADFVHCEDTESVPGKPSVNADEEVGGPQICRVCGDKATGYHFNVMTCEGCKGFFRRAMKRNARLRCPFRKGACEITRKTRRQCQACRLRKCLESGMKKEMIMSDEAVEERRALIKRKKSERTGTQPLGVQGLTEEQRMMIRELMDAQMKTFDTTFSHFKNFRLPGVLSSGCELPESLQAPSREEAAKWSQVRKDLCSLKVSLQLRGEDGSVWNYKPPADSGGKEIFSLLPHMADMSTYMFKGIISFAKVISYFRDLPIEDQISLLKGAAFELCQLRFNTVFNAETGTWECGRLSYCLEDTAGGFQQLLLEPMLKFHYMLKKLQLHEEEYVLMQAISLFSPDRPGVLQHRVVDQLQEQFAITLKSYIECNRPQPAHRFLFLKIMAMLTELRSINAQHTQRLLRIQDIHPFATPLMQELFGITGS
# Outline: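 We seeded PXR-Luc HepG2 cells in assay medium containing 5% charcoal-stripped FBS, added compounds 5 hr later, incubated 24 hr, and read luminescence with ONE-Glo reagent.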
# [12] = target: Thyrotropin-releasing hormone receptor (Homo sapiens) (UniProt P34981); test: qHTS assay to identify small molecule antagonists of the thyrotropin-releasing hormone receptor (TRHR) signaling pathway (AID 1346877; active = well fitted inhibition curve with a large enough effect in the repeat runs, not every such curve was filed as active; note: series mostly up to about 51 µM)
# Thyrotropin-releasing hormone receptor (Homo sapiens), sequence (P34981 whole entry, looked up): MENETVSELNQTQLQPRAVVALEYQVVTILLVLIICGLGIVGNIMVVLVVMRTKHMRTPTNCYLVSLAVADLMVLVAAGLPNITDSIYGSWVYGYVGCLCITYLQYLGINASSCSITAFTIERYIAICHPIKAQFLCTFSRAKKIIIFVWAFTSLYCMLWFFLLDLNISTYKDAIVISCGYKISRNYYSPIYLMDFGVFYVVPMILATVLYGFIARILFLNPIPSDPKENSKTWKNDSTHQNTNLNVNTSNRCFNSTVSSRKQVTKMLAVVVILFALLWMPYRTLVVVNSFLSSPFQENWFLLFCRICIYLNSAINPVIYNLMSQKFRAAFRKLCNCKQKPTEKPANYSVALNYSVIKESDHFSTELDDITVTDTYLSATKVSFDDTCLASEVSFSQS
# Outline: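 Screening used HEK293 cells engineered with TRHR, with a brief 5 min room-temperature compound exposure preceding addition of TRH to 1 nM. The read-out was kinetic calcium-dye fluorescence, concentration-response from 15 doses in triplicate.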
# [13] = target: Thyrotropin-releasing hormone receptor (Homo sapiens) (UniProt P34981); test: qHTS assay to identify small molecule agonists of the thyrotropin-releasing hormone receptor (TRHR) signaling pathway (AID 1346891; calls by dose curve; note: series mostly up to about 58 µM)
# Outline: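 Agonist-mode intracellular calcium readout: kinetic fluorescence over 3 min at 1 s intervals after compound addition to TRHR-HEK293 cells (18 h seeded, 2 h dye-loaded at 37 C). Fifteen concentrations, triplicates.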
# [14] = Human pregnane X receptor (PXR) small molecule agonists, qHTS cell viability counter screen (AID 1346977); note: nearly all actives have a fitted effect of over 50% in size; note: potency is the fitted concentration of half-maximal effect
# Outline: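 Same-well viability read: CellTiter-Fluor added after 23 hr compound exposure, fluorescence measured 1 hr later. Cells were PXR-Luc HepG2 seeded at 2,000/well in 5% charcoal-stripped FBS medium, rested 5 hr before dosing at 37 C.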
# [15] = target: Cytochrome P450 2D6 (Homo sapiens) (UniProt P10635); test: Cytochrome P450 Family 2 Subfamily D Member 6 (CYP2D6) small molecule antagonists: luciferase reporter qHTS assay (AID 1671196); note: nearly all actives have a fitted effect of over 50% in size; note: potency is the fitted concentration of half-maximal effect; for activity change, negative = inhibition: series mostly up to about 120 µM
# Cytochrome P450 2D6 (Homo sapiens), sequence (P10635 whole entry, looked up): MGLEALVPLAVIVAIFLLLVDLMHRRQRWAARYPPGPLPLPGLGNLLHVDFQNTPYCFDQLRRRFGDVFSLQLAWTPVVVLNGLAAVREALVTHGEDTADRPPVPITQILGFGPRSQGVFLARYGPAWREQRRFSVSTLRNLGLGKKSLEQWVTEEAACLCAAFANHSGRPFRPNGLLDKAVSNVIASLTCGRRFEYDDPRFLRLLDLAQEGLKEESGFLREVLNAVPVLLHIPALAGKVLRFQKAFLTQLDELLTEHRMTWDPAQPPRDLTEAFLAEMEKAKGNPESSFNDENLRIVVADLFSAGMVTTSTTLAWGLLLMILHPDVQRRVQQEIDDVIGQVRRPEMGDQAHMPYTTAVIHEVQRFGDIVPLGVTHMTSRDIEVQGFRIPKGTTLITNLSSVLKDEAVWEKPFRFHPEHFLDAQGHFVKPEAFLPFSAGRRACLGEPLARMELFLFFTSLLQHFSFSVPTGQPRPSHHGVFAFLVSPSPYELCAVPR
# Outline: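 Luminescence (RLU), read 20 min after detection reagent, indicated CYP2D6 conversion of proluciferin to luciferin during a 1 h NADPH-dependent reaction at room temperature.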
# [16] = target: Cytochrome P450 1A2 (Homo sapiens) (UniProt P05177); test: Cytochrome P450 Family 1 Subfamily A Member 2 (CYP1A2) small molecule antagonists: luciferase reporter qHTS assay (AID 1671199); note: nearly all actives have a fitted effect of over 50% in size; note: potency is the fitted concentration of half-maximal effect; for activity change, negative = inhibition: series mostly up to about 120 µM
# Cytochrome P450 1A2 (Homo sapiens), sequence (P05177 whole entry, looked up): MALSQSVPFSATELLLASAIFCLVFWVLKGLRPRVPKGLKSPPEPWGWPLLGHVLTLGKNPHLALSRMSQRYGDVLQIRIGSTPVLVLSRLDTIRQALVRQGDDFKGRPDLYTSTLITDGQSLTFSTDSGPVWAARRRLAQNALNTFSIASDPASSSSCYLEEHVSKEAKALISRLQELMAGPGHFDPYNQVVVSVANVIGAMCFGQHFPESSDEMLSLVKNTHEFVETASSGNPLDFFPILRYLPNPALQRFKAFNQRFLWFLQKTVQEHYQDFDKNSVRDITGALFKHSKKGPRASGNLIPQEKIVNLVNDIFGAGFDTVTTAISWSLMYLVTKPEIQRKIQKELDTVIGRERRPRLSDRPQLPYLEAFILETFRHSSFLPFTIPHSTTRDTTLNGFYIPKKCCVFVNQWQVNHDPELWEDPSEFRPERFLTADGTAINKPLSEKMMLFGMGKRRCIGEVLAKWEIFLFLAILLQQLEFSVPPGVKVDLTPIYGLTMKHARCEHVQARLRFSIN
# Outline: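 CYP1A2 turnover of a luminogenic substrate was quantified after 1 h with NADPH regeneration at room temperature. Furafylline served as positive control.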
# [17] = qHTS assay to identify small molecule agonists of the progesterone receptor (PR) signaling pathway - cell viability counter screen (AID 1346799; calls by dose curve; note: nearly all actives have a fitted effect of over 45% in size; note: potency is the fitted concentration of half-maximal effect)
# Outline: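 Cytotoxicity measured by CellTiter-Glo luminescence (30 min, RT) in the same wells as the PR beta-lactamase agonist read. Those HEK293T cells had 16 h compound treatment at 37 C in 2% charcoal-stripped FBS medium.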
compound,measurement,setting,value
Cc1ccc(Cl)c(N)c1Cl,Potency,[1],inactive
same,Potency,[2],inactive
same,outcome,[3],inactive
same,Potency,[4],inactive
same,Potency,[5],inactive
same,Potency,[6],inactive
same,Potency,[7],inactive
same,Potency,[8],inactive
same,Potency,[9],inactive
same,Potency,[10],inactive
O=c1[nH]cccc1O,Potency,[1],inactive
same,Potency,[2],inactive
same,outcome,[3],inactive
same,Potency,[4],inactive
same,Potency,[5],inactive
same,Potency,[6],inactive
same,Potency,[7],inactive
same,Potency,[11],inactive
same,Potency,[8],inactive
same,Potency,[10],inactive
CCCCCCCC/C=C\CCCCCCCC(=O)N(CCO)CCO,Potency,[1],inactive
same,Potency,[2],inactive
same,outcome,[3],inactive
same,Potency,[4],inactive
same,Potency,[5],68.3 µM (active)
same,Potency,[6],inactive
same,Potency,[11],60.9 µM (active)
same,Potency,[8],19.9 µM (active)
c1ccc2occc2c1,Potency,[1],inactive
same,Potency,[2],inactive
same,outcome,[3],inactive
same,Potency,[12],inactive
same,Potency,[13],inactive
same,Potency,[14],inactive
same,Potency,[4],inactive
same,Potency,[5],inactive
same,Potency,[6],inactive
same,Potency,[7],inactive
same,Potency,[11],inactive
same,Potency,[15],31.7 µM (active)
same,Potency,[9],35.6 µM (active)
same,Potency,[16],28.3 µM (active)
same,Potency,[10],inactive
COc1cc2ncnc(Nc3cccc(Cl)c3)c2cc1OC,"viability change, negative = cytotoxic",[1],0.414% [at 15.8 µM]
same,"activity change, negative = cytotoxicity",[2],9.42% [at 15.8 µM]
same,activation,[3],-4.98% [at 15.8 µM]
same,"activity, negative = inhibition",[12],-3.3% [at 10.5 µM]
same,caspase activation,[4],0.14% [at 19 µM]
same,"activity change, negative = cytotoxicity",[5],-12.4% [at 19 µM]
same,caspase-3/7 activation,[6],-2.78% [at 19 µM]
same,"activity change, negative = cytotoxicity",[7],-10% [at 19 µM]
same,"activity change, negative = inhibition",[10],7% [at 15.8 µM]
CCOC(=O)[C@H](O)[C@@H](O)C(=O)OCC,Potency,[17],inactive
same,Potency,[2],inactive
same,outcome,[3],inactive
same,Potency,[12],inactive
same,Potency,[13],inactive
same,Potency,[14],inactive
same,Potency,[4],inactive
same,Potency,[5],inactive
same,Potency,[6],inactive
same,Potency,[7],inactive
same,Potency,[11],inactive
same,Potency,[8],inactive
same,Potency,[10],inactive
CN1CCN(CCCN2c3ccccc3Sc3ccc(Cl)cc32)CC1,Potency,[1],inactive
same,Potency,[2],inactive
same,outcome,[3],inactive
same,Potency,[4],inactive
same,Potency,[6],inactive
same,Potency,[15],0.275 µM (active)
same,Potency,[9],inactive
same,Potency,[16],2.57 µM (active)
CC/C(=C(/c1ccc(O)cc1)c1ccc(OCCN(C)C)cc1)c1ccccc1,Potency,[17],18 µM (active)
same,Potency,[12],inactive
same,Potency,[13],inactive
same,Potency,[14],18 µM (active)
same,Potency,[4],40.3 µM (active)
same,Potency,[5],32 µM (active)
same,Potency,[7],28.5 µM (active)
same,Potency,[15],18.6 µM (active)
same,Potency,[8],37.2 µM (active)
same,Potency,[9],37.2 µM (active)
CC1(C)[C@H]2CC[C@]1(C)C(=O)C2,Potency,[1],inactive
same,Potency,[2],inactive
same,outcome,[3],inactive
same,Potency,[12],inactive
same,Potency,[13],inactive
same,Potency,[14],inactive
same,Potency,[4],inactive
same,Potency,[5],61.1 µM (active)
same,Potency,[6],inactive
same,Potency,[7],inactive
same,Potency,[11],inactive
same,Potency,[15],inactive
same,Potency,[8],inactive
same,Potency,[9],inactive
same,Potency,[16],inactive
same,Potency,[10],inactive
O=C(N[C@H](CO)[C@H](O)c1ccc([N+](=O)[O-])cc1)C(Cl)Cl,Potency,[1],inactive
same,Potency,[2],inactive
same,outcome,[3],inactive
same,Potency,[14],inactive
same,Potency,[4],inactive
same,Potency,[5],inactive
same,Potency,[6],inactive
Brc1cc(Br)cc(Br)c1,Potency,[1],inactive
same,Potency,[2],inactive
same,outcome,[3],inactive
same,Potency,[12],inactive
same,Potency,[13],inactive
same,Potency,[14],inactive
same,Potency,[5],inactive
same,Potency,[6],inactive
same,Potency,[7],inactive
same,Potency,[11],inactive
same,Potency,[8],inactive
same,Potency,[10],inactive
CN(C[C@@H](CC[N+]12CCC(C3CCCCC3)(CC1)CC2)c1ccc(Cl)c(Cl)c1)C(=O)c1cc(C(F)(F)F)cc(C(F)(F)F)c1,Potency,[17],13.7 µM (active)
same,Potency,[1],inactive
same,Potency,[12],inactive
same,Potency,[4],inactive
same,Potency,[5],61.1 µM (active)
same,Potency,[6],inactive
same,Potency,[7],68.6 µM (active)
same,Potency,[11],inactive
same,Potency,[15],15.9 µM (active)
same,Potency,[8],5.64 µM (active)
same,Potency,[9],39.9 µM (active)
same,Potency,[16],71 µM (active)
same,Potency,[10],inactive
Nc1ccc(Oc2cccc(Oc3ccc(N)cc3)c2)cc1,Potency,[1],inactive
same,Potency,[2],inactive
same,outcome,[3],inactive
same,Potency,[12],inactive
same,Potency,[14],inactive
same,Potency,[4],inactive
same,Potency,[5],inactive
same,Potency,[6],inactive
same,Potency,[7],inactive
same,Potency,[11],inactive
same,Potency,[8],11.2 µM (active)
same,Potency,[16],inactive
same,Potency,[10],inactive
CN1CCN(C)CC1,Potency,[1],inactive
same,Potency,[2],inactive
same,outcome,[3],inactive
same,Potency,[14],inactive
same,Potency,[4],inactive
same,Potency,[5],inactive
same,Potency,[6],inactive
same,Potency,[7],inactive
same,Potency,[11],inactive
same,Potency,[8],inactive
same,Potency,[9],inactive
same,Potency,[16],inactive
same,Potency,[10],inactive
O=C1OC(=O)c2cc(-c3ccc4c(c3)C(=O)OC4=O)ccc21,Potency,[1],inactive
same,Potency,[2],inactive
same,outcome,[3],inactive
same,Potency,[12],inactive
same,Potency,[13],inactive
same,Potency,[4],inactive
same,Potency,[5],inactive
same,Potency,[6],inactive
same,Potency,[7],inactive
same,Potency,[15],inactive
same,Potency,[8],8.94 µM (active)
same,Potency,[9],inactive
same,Potency,[16],35.6 µM (active)
same,Potency,[10],inactive
CCc1c(C)cc(N)c(CC)c1N,Potency,[17],inactive
same,Potency,[2],inactive
same,outcome,[3],inactive
same,Potency,[12],inactive
same,Potency,[13],inactive
same,Potency,[4],inactive
same,Potency,[5],inactive
same,Potency,[6],inactive
same,Potency,[7],inactive
same,Potency,[11],24.3 µM (active)
same,Potency,[8],14.2 µM (active)
same,Potency,[9],28.3 µM (active)
same,Potency,[16],20 µM (active)
same,Potency,[10],inactive
